Measured values: PubChem BioAssay AID504332 (National Center for Advancing Translational Sciences (NCATS), 2011)
The whole screen tested about 350,000 compounds, of which about 31,000 (8.9%) were called active. Not shown: some 15% with an inconclusive outcome. Calls come from the whole dose curve; as a rule, active = well fitted inhibition curve with a large enough effect; inconclusive = small, poorly fitted or top-dose-only effect; inactive = no such curve, though single readings can be large or run the other way. The full list was thinned out, with actives kept by preference.

Biological target: Histone-lysine N-methyltransferase EHMT2 (Homo sapiens) (UniProt Q96KQ7)
Sequence (Q96KQ7 913-1193 limits assumed): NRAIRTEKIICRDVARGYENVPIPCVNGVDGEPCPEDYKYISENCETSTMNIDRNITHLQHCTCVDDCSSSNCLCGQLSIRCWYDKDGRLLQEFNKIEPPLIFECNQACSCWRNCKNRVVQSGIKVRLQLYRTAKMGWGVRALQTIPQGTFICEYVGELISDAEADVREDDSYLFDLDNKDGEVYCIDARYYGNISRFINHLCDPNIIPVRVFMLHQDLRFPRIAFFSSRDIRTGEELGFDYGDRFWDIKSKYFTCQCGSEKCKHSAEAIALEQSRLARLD
Experiment: qHTS Assay for Inhibitors of Histone Lysine Methyltransferase G9a; note: nearly all actives have a fitted effect of over 75% in size
Conditions: G9a H3K9 monomethylation, AlphaScreen, 2 h; series mostly up to 59 µM; activity, negative = inhibition: at the top concentration
Outline: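 Using a bead-based AlphaScreen, monomethylated H3K9 product from 2 h room-temperature reactions (G9a 20 nM, peptide 500 nM, SAM 20 uM) was detected with 0.5 ug/mL rabbit anti-H3K9me1 antibody.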
% is set by controls: 0 for no effect and ±100 for the full control effect; potency is the fitted concentration of half-maximal effect.

activity, negative = inhibition, inactive:
O=C1c2ccccc2NC(c2ccc(-c3cccc(Cl)c3)o2)N1O (stereo not drawn) 25.2% [at 12.7 µM], COc1cc(Cl)c(NC(=O)C(NS(=O)(=O)c2cccs2)C(C)C)c(OC)c1 (stereo not drawn) 10.2%, CC(C)N(Cc1ccccc1)C(=O)COC(=O)c1ccccc1SCC(=O)N1CCCC1 -46.5% [at 0.501 µM], COc1cc(NC(=O)NCC2CCN(Cc3ccc(C)cc3)CC2)cc(OC)c1OC 10.4%, O=C(/C=C/c1ccc(Cl)cc1Cl)NCc1ccco1 2.18% [at 0.501 µM], CCCN(C(=O)c1nc2nccc(C)n2n1)c1c(N)n(Cc2ccccc2)c(=O)[nH]c1=O 3.83% [at 12.7 µM], COc1ccc(OC)c(NC(=O)CCN2CCC(C)CC2)c1 -7.48%, COc1ccccc1C(=O)N(Cc1ccc(C)o1)C1CCS(=O)(=O)C1 (stereo not drawn) 76.1% [at 102 µM], O=C(Nc1cccc(-c2nc3ccccc3o2)c1)c1cccc(Br)c1 -4.65%, CC(C)c1ccc(NC(=O)C2CCN(c3nc(-c4ccc(C(C)C)cc4)no3)CC2)cc1 50.8%, COc1ccc(OC)c(-c2csc(NC(=O)COC(=O)C3CC3)n2)c1 -10.3%, CCOc1ccccc1NC(=O)CSc1ncc(S(=O)(=O)c2ccc(C(C)(C)C)cc2)c(=O)[nH]1 3.14%, CN(C)/C=C1/C(=O)Nc2ccccc21 -2.73% [at 12.7 µM], CC(=O)c1sc(NC(=O)CCN2C(=O)C3CC=CCC3C2=O)nc1-c1ccccc1 (stereo not drawn) -8.89% [at 2.33 µM], Cc1cccc(Cn2c(=O)n(CCC(=O)NCCc3ccc(Cl)cc3)c(=O)c3sccc32)c1 -34.7%, O=C(O)/C=C/c1ccc(OCCCF)cc1 0.243% [at 102 µM], Cc1csc(SCC(=O)N(c2ccccc2)C(C)C)n1 -6.13% [at 102 µM], Cc1cccc(Nc2nc(C)nc(N)c2S(=O)(=O)c2ccccc2)c1 4.77%, CCNC(=O)CC1C(=O)N(c2ccc(F)cc2)C(=O)N1Cc1ccc(C)cc1 (stereo not drawn) -4.01%, O=C1CSC(c2cccc(F)c2)N1c1ccccc1F (stereo not drawn) -5.4% [at 12.7 µM], O=C(Nc1nc(-c2ccco2)c(-c2ccco2)s1)c1ccco1 16.3% [at 2.33 µM], CCOC(=O)Cc1csc(SCC(=O)Nc2ccc(C)cc2F)n1 25.5% [at 102 µM], Cc1cc(C)cc(NC(=S)NCCCN2CCOCC2)c1 18%, COc1cc(CN2CC(C)CC(C)C2)cc([N+](=O)[O-])c1O (stereo not drawn) -17.7%, Cc1cc(C)c2sc(NC(=O)c3ccc(S(=O)(=O)N4CCCC4)cc3)nc2c1 7.98%, COc1cc(NC(=O)Cn2nc(-c3ccc(C)c(C)c3)ccc2=O)cc(OC)c1 2.48%, COc1ccc(CCNC(=O)CCCCn2c(=O)c3ccccc3n(Cc3ccccc3C)c2=O)cc1OC -0.422%, O=C(Cc1ccc(-n2c(=O)[nH]c3ccccc3c2=O)cc1)N1CCN(c2cccc(Cl)c2)CC1 -10.6% [at 12.7 µM], Cc1ccccc1CN1C(=O)c2ccccc2Sc2ccc(C(=O)NCCCN3CCOCC3)cc21 -26.2%, COc1ccc(-c2csc3ncnc(N4CCN(S(=O)(=O)c5cccc(F)c5)CC4)c23)cc1 -11.1% [at 2.33 µM], NC1=NC(c2cc(F)cc(F)c2)n2c(nc3ccccc32)N1 (stereo not drawn) -45.3%, CCCC(=O)Nc1cc2nn(-c3ccccc3)nc2cc1C 6.98%, O=C(Cc1ccc(F)cc1)N/N=C/c1ccc2c(c1)OCO2 17.5% [at 102 µM], Cc1ccc(-c2nnc(CN3CCN(C)CC3)o2)cc1 -1.5% [at 102 µM], COC(=O)/C(NC(C)=O)=C(\C)c1ccc(Cl)cc1 -9.9%, C=CCOC(=O)C1=C(C)OC(N)=C(C#N)C1c1ccc(F)cc1 (stereo not drawn) 14.3% [at 2.33 µM], Cc1ccc(CSc2nc3ccsc3c(=O)n2CCC(C)C)cc1 65.3%, CC1CCCCC1NC(=O)CSc1nnc(N)s1 (stereo not drawn) 9.08%, COc1ccc(S(=O)(=O)N2CCCC2CNC(=O)C(=O)NC2CC2)cc1 (stereo not drawn) 4.18% [at 0.501 µM], CCC1(c2ccccc2)NC(=O)N(CC(=O)c2ccc3c(c2)OCO3)C1=O (stereo not drawn) -7.32% [at 102 µM], O=C(NCc1ccccc1Cl)c1ccc2c(=O)n(CC3CCCO3)c(=S)[nH]c2c1 (stereo not drawn) 56.4% [at 102 µM], CCN(CC(=O)NCc1ccc(Cl)cc1)C(=O)c1c(C)noc1C -126% [at 12.7 µM], Cc1cc(C)n2nc(C(=O)OCC(=O)N(CCC#N)c3ccc(F)cc3)nc2n1 12.1% [at 0.501 µM], CCN(CC(=O)Nc1c(F)cccc1F)C(=O)c1cnc(C)cn1 9.59% [at 2.33 µM], CCn1c(SCC(=O)Nc2ccc(S(=O)(=O)Nc3onc(C)c3C)cc2)nnc1-c1ccccc1 -43.1%, O=c1[nH]c(-c2cccs2)nc2ccccc12 10.3%, COc1ccc(S(=O)(=O)NC(C)C(=O)N2CCCCCC2)cc1 (stereo not drawn) 14.2% [at 102 µM], COc1cccc(CNC(=O)CN2C(=O)NC(Cc3ccccc3)(c3ccccc3)C2=O)c1 (stereo not drawn) -1.58% [at 12.7 µM], CCN(Cc1ccccc1)S(=O)(=O)c1ccc2c(c1)CCCN2C(C)=O 28.4%, Cn1c(=N)n(CC(O)c2ccccc2)c2ccccc21 (stereo not drawn) 9.45%, CC(C(=O)N(C)CC(=O)Nc1ccccc1C(F)(F)F)N1C(=O)c2ccccc2C1=O (stereo not drawn) 8.77% [at 12.7 µM], CC(NC(=O)CCc1cn(Cc2ccccc2Cl)c2ccccc12)c1ccccc1 (stereo not drawn) -4.01%, c1ccc(CNc2ncnc3[nH]ncc23)cc1 0.452%, CCC(C)N(C(=O)CSc1ncnc2c1cnn2-c1ccccc1)C1CCS(=O)(=O)C1 (stereo not drawn) 17.2% [at 2.33 µM], Cc1cccc(C(=O)Nc2ccccc2-c2nnn(CC(=O)Nc3ccc4c(c3)OCCO4)n2)c1 48.1% [at 12.7 µM], Cc1ccc(O)c(/C=N/NC(=O)COc2ccc3c(C)cc(=O)oc3c2)c1 14% [at 102 µM], CC(NC(=O)c1cccc(S(=O)(=O)N2CCc3ccccc3C2)c1)c1ccco1 (stereo not drawn) 5.8%, N#CC1=C(N)N(c2ccccc2)C2=C(C(=O)CCC2)C1c1ccccc1 (stereo not drawn) -1.58%, COc1ccc(-n2cc(-c3ccccc3)c3c(=S)nc[nH]c32)cc1 20.3% [at 102 µM], COC(=O)c1cn(C(=O)c2ccc(Cl)cc2)c2ccccc12 231% [at 102 µM], O=C(CC1CCCCC1)NCc1ccccc1 20.6% [at 102 µM], COc1ccc(Nc2ncnc3ccc(Br)cc23)c(OC)c1 29.9% [at 102 µM], CC(=O)c1c(C)[nH]c(C(=O)N2CCN(S(=O)(=O)c3ccc(F)c(F)c3)CC2)c1C -26.5% [at 102 µM], CCOc1ccc(CNCCSc2nnnn2C)cc1 -3.51%, CC(=O)N1CCc2cc(S(=O)(=O)NC(Cc3ccccc3)C(=O)NCc3ccc(C)cc3)ccc21 (stereo not drawn) -7.19%, COc1ccc2sc(N(CCCN(C)C)C(=O)c3ccc(S(=O)(=O)N(C)C4CCCCC4)cc3)nc2c1 -7.7% [at 2.33 µM], COc1ccc(NC(=O)COC(=O)c2n[nH]c3ccccc23)c(OC)c1 3.57% [at 12.7 µM], CC(C)N(C(=O)CSc1nnc(NC2CC2)s1)c1ccccc1 -6.53% [at 0.501 µM], Cc1cccc(OCC(=O)NCCCNC(=O)c2ccccn2)c1 15.8% [at 102 µM], COc1ccc(C2/C(=C(/O)c3ccccc3)C(=O)C(=O)N2C)c(OC)c1 (stereo not drawn) -3.6% [at 0.501 µM], Cc1nn(C(=O)c2c(F)cccc2F)c(C)c1S(=O)(=O)N1CCOCC1 8.64%, Cc1cc(NC(=O)CSc2nccn2-c2ccc([N+](=O)[O-])cc2)no1 -0.25% [at 102 µM], Cc1ccc(S(=O)(=O)CCC(=O)OCC(=O)NCCc2ccc(S(N)(=O)=O)cc2)cc1 1.87% [at 12.7 µM], CSCCC(NC(=O)c1ccccc1)C(=O)N1CCCCCCC1 (stereo not drawn) 35.6% [at 12.7 µM]

Potency, active:
COc1ccc(N2C(=O)CC(Sc3n[nH]c(-c4ccc(C)cc4)n3)C2=O)cc1 (stereo not drawn) 1.58 µM, CCN(CC)c1ccc(NC(=O)CN2CCN(c3ccccn3)CC2)cc1 44.7 µM, CN(C(=O)CSc1nncc2ccccc12)C1CCCCC1 50.1 µM, Cc1cccc(N2CCN(C(=O)/C=C/c3ccco3)CC2)c1C 11.2 µM, CCC(=O)/C=C1\Sc2ccccc2N1CC 50.1 µM, COc1ccc(F)cc1S(=O)(=O)NCC(c1ccc2c(c1)OCO2)N1CCN(C)CC1 (stereo not drawn) 50.1 µM, CCOc1ccc(Nc2nc(Cl)nc(N3CCN(c4ccc(OC)cc4)CC3)n2)cc1 12.6 µM, O=C1C=C(c2ccc(Cl)cc2)C(=O)N1Nc1ccccc1 7.94 µM, O=C(CN1CCN(C(=O)c2cccc(F)c2)CC1)Nc1ccccc1F 56.2 µM, CCc1cc2cc(OC)ccc2nc1SCC(=O)Nc1cc(OC)c(OC)cc1C(=O)O 50.1 µM, CCOc1cc(/C=C/c2nc3ccccc3c(=O)[nH]2)cc(Br)c1OC 50.1 µM, CCc1c(C)[nH]c(=S)c(C#N)c1C 1.12 µM, CCc1n[nH]c(=S)n1/N=C/c1c[nH]c2ccc(Br)cc12 8.91 µM, CCOC(=O)c1ccccc1N1C(=O)C2Sc3[nH]c(=O)sc3C(/C=C/c3ccccc3)C2C1=O (stereo not drawn) 3.16 µM, S=c1[nH]c(-c2cccs2)cn1-c1ccccc1 2.51 µM, O=C(O)c1cc([N+](=O)[O-])c(Nc2cccc3ccccc23)c([N+](=O)[O-])c1 44.7 µM, O=C(CNC(=O)c1ccc(Cl)cc1Cl)NCC(=O)Nc1ccccc1N1CCOCC1 89.1 µM, Cc1cc(N=Nc2ccc3ccccc3c2)ccc1O 35.5 µM, CN1CCN(CC#CCC2(O)c3ccccc3-c3ccccc32)CC1 35.5 µM
